According to PubChem BioAssay (NCATS):
Values joined by “and” are separate entries in the source; they are usually repeats but may differ in a detail not shown here. Identical values can stand only once. Results filed as inconclusive are left out. Where a call stands in place of a potency, no number is given. Active and inactive are the calls of the source. Unless noted, the call rests on the fitted dose curve; in most records, active means well fitted curve in the direction sought with a large enough effect; inconclusive means small, poorly fitted or top-dose-only effect, or another doubt; inactive means no such curve, though single readings can be large; an effect the other way counts as inactive or inconclusive.

What was measured:
[1] = molecular target: Calcium and integrin-binding protein 1 (Homo sapiens) (UniProt Q99828); assay: Primary qHTS for Identification of Calcium Integrin Binding Protein 1 (CIB1) Competitor (AID 1508620);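 further: GST tagged CIB1 binding a fluorescein labelled alphaIIb integrin peptide tracer; top concentration of the series differs between compounds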
In short: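 Fluorescence polarization competition: GST-tagged CIB1 (1 uM final) preincubated with compound 15 min at room temperature, then FITC-labelled alphaIIb peptide (100 nM final) added. After 15 min at room temperature, polarization read at Ex 480/Em 540.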

[2] = molecular target: Cytochrome P450 2C9 (Homo sapiens) (UniProt P11712); assay: Cytochrome P450 family 2 subfamily C member 9 (CYP2C9) small molecule antagonists: luciferase biochemical (cell-free) qHTS assay (AID 1645842; active means well fitted curve in the direction sought with a large enough effect in the repeat runs; an effect the other way counts as inactive or inconclusive; further: nearly all actives have a fitted effect of over 55% in size; further: potency means the concentration at half of the fitted maximal effect)
In short: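 P450-Glo CYP2C9 system: proluciferin substrate with enzyme in mix containing 0.4% BSA, 10 min at room temperature, then NADPH regeneration solution added and incubated 1 h at 37C. Detection reagent stopped reaction; luminescence read after 20 min as RLU.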

[3] = Primary qHTS for inhibitors of nuclear receptor binding SET domain protein 2 (NSD2) in an isogenic RCH-ACV NSD2 p.E1099K mutant (9B) (AID 1645876); further: nearly all actives have a fitted effect of over 70% in size; further: potency means the concentration at half of the fitted maximal effect
[4] = molecular target: N-terminal Xaa-Pro-Lys N-methyltransferase 1 (Homo sapiens) (UniProt Q9BV86); assay: Confirmatory qHTS for Inhibitors of N-terminal methyltransferase 1 (NTMT1): MTaseGlo Assay (AID 1645874); further: potency means the concentration at half of the fitted maximal effect; nearly all actives have a fitted effect of over 65% in size
In short: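 SPKRIA peptide at 1 uM was methylated by 125 nM NTMT1 using 100 uM SAM over 30 min at room temperature, following a 15 min compound preincubation. Product SAH was detected luminescently.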

Chain of N-terminal Xaa-Pro-Lys N-methyltransferase 1 (Homo sapiens) (Q9BV86 whole entry, looked up): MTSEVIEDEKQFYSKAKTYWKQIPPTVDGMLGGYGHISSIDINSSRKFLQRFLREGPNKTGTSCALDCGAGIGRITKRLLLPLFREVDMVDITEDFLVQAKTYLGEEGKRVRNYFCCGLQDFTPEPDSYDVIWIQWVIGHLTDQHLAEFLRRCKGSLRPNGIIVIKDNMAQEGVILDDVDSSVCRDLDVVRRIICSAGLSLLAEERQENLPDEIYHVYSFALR
Chain of Cytochrome P450 2C9 (Homo sapiens) (P11712 whole entry, looked up): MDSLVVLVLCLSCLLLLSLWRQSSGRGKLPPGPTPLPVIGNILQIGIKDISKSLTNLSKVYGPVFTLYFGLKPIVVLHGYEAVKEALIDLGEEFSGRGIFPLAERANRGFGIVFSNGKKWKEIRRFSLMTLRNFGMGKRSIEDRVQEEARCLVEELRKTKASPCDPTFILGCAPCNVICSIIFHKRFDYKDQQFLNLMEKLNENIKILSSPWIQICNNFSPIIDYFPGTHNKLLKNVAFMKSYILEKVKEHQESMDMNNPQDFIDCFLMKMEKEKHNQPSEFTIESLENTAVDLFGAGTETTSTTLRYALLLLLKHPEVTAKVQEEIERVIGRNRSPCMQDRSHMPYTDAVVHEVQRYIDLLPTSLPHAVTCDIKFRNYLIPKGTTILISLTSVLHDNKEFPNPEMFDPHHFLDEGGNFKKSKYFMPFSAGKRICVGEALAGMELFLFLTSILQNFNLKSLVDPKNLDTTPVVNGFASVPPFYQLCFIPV
Chain of Calcium and integrin-binding protein 1 (Homo sapiens) (Q99828 whole entry, looked up): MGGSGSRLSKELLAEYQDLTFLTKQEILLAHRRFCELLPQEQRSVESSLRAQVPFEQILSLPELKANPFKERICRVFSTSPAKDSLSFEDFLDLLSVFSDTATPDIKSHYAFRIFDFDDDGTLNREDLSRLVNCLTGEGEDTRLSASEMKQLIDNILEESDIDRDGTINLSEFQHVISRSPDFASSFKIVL

Row | SMILES | Potency [1] | Potency [2] | Potency [3] | Potency [4]
1 | CCc1cnn2c(NCc3ccc[n+]([O-])c3)cc(N3CCCCC3CCO)nc12 (configuration not stated) | inactive | 15.1 µM (active) | 9.2 nM (active) | –
2 | COc1cc(OC)cc(C(=O)Nc2ccc(Cl)c(-c3nc4ccc(N(C)C)cc4[nH]3)c2)c1 | inactive | 1.69 µM (active) | – | –
3 | O=C(c1cc2c(cc1F)OC(c1ccc(F)cc1)(c1ccc(Cl)cc1Cl)O2)N1CCOCC1 (configuration not stated) | inactive | 10.7 µM (active) | – | –
4 | COc1ccc(CNC(=O)c2sc3nc(C)cc(C)c3c2N)cc1 | inactive | 3.79 µM (active) | – | –
5 | NC[C@@](O)(c1ccc(Cl)cc1)c1ccc(-c2cn[nH]c2)cc1 | inactive | 1.2 µM (active) | 6.49 µM (active) and 5.25 µM (active) | –
6 | C[C@@H]1CCN(C(=O)N2CCCC2)C[C@@H]1N(C)c1ncnc2[nH]ccc12 | inactive | inactive | – | –
7 | N#Cc1c(Oc2ccc(F)c(NC(=O)Cc3cccc(C(F)(F)F)c3)c2)ccc2nc(NC(=O)C3CC3)sc12 | inactive | 0.338 µM (active) | 578 nM (active) | –
8 | COc1ccc(CNC(=O)c2cc(-c3cncc(C)c3)ncc2-c2nccs2)nc1OC | inactive | 4.25 µM (active) | inactive | –
9 | C=CC(=O)Nc1cc(Nc2nccc(-c3c[nH]c4ccccc34)n2)c(OC)cc1N(C)CCN(C)C | inactive | 8.49 µM (active) | – | –
10 | COc1ccc(C(=O)n2c(C)c(Cc3cccc(O[C@@H](C)C(=O)O)c3)c3cc(OC(F)(F)F)ccc32)cc1 | inactive | 19 µM (active) | inactive | –
11 | C[C@H](Oc1ccc(S(C)(=O)=O)cc1C(=O)N1CCN(c2ncc(C(F)(F)F)cc2F)CC1)C(F)(F)F | inactive | 6.74 µM (active) | – | –
12 | COc1cc2ncnc(Nc3ccc(O)cc3)c2cc1OC | inactive | inactive | – | –
13 | CC(=O)NC[C@H]1CN(c2ccc(N3CCN(C(=O)CO)CC3)c(F)c2)C(=O)O1 | inactive | inactive | – | –
14 | CCN(CC)Cc1ccc(C(=O)N(CCc2ccccc2OC)[C@@H]2CCNC2)cc1 | inactive | inactive | – | –
15 | O=C(C(c1ccccc1)c1ccccc1)N1CCN(CC(O)COc2cccc3ncccc23)CC1 (configuration not stated) | inactive | 12 µM (active) | – | –
16 | O=S(=O)(c1ccccc1)c1cnc2c(N3CCNCC3)cccc2c1 | inactive | 0.338 µM (active) | – | –
17 | Cc1c(C(=O)N2CCOc3ccc(-c4ccc(N)nc4)cc3C2)ccc(S(C)(=O)=O)c1F | inactive | inactive | 817 nM (active) and 1.32 µM (active) | –
18 | COc1ccc(C(=O)C2CCN(CC(=O)N(Cc3nc4c(c(=O)[nH]3)COCC4)CC3CC3)CC2)cc1 | inactive | 8.49 µM (active) | inactive | –
19 | CCOc1cc2ncc(C#N)c(Nc3ccc(F)c(Cl)c3)c2cc1NC(=O)/C=C/CN(C)C | inactive | 3.79 µM (active) | 459 nM (active) and 742 nM (active) | 1.2 µM (active)
20 | Cc1nc2sc(C(=O)NCc3ccncc3)c(N)c2c(C)c1Cl | inactive | inactive | inactive | –
21 | N#Cc1cnc2cnc(NCc3cccnc3)cc2c1Nc1ccc(F)c(Cl)c1 | inactive | 1.2 µM (active) | – | –
22 | CCN1CCN(Cc2ccc(Nc3ncc(F)c(-c4cc(F)c5nc(C)n(C(C)C)c5c4)n3)nc2)CC1 | inactive | inactive | 728 nM (active) and 468 nM (active) | 20 µM (active)
23 | Cc1noc(=O)c2ccc(NC(=O)C(O)(CC(C)(C)c3cccc4c3OCC4)C(F)(F)F)cc12 (configuration not stated) | inactive | inactive | – | –
24 | COCCN1CCN(Cc2ccc(-c3n[nH]c4c3C(=O)c3c(NC(=O)NN5CCOCC5)cccc3-4)cc2)CC1 | inactive | 2.13 µM (active) | 45.9 nM (active) and 59 nM (active) | –
25 | O=C(Nc1ccc(Cl)cc1F)c1ccccc1O | inactive | 9.52 µM (active) | – | –
26 | CCOCc1nc2c(N)nc3ccccc3c2n1CC(C)(C)O | inactive | inactive | inactive | –
27 | COc1cc2ncnc(Nc3ccc(F)c(Cl)c3)c2cc1NC(=O)/C=C/CN1CCCCC1 | inactive | inactive | 4170 nM (active) | 35.5 µM (active)
28 | Cc1cc(N2CCN([C@@H]3CN[C@H](C(=O)N4CCSC4)C3)CC2)n(-c2ccccc2)n1 | inactive | inactive | – | –
29 | O=C(NCc1ccc(S(=O)(=O)c2cc(F)cc(F)c2)cc1)c1ccc2nccn2c1 | inactive | inactive | inactive | –
30 | CON(C)C(=O)[C@H](O)[C@H](Cc1ccccc1)NC(=O)c1cc2cc(Cl)ccc2[nH]1 | inactive | 10.7 µM (active) | – | –
